Data on 16 molecules can be found in PubChem BioAssay AID493122 (National Center for Advancing Translational Sciences (NCATS), 2011).

Each structure is given as a SMILES string. The source made the active and inactive calls. How the calls were made is not given here.

A short description of this assay: Concentration response cycloheximide confirmation counterscreen for small molecule inhibitors of Shiga toxin. To be noted: protein synthesis reporter, cells; series mostly up to 76.6 µM. In general terms: A counterscreen serves to expose hits that act by an unwanted route or on another target.
Regarding `CN(C)S(=O)(=O)c1ccc(C(=O)OCC(=O)c2ccc3c(c2)NC(=O)CO3)cc1`, the call was inactive.
Turning to `CCn1c2ccccc2c2cc(NC(=O)c3cccc([N+](=O)[O-])c3)ccc21`, the molecule was called inactive.
Under `O=C(CC(c1ccccc1)c1cc(Cl)ccc1O)N1CCCC1` (stereo unspecified) stands “inactive”; under `O=C(Nc1ccccc1)c1ccc[nH]1`, “inactive”; under `CN(C)S(=O)(=O)c1ccc(C(=O)Nc2ccc(CN3CCCC3)cc2)cc1`, “inactive”.
As for `CC(C)CNC(=O)c1noc2c1CCCC2`, the entry is “inactive”; as for `COc1ccc(C(C)(C)C)cc1NC(=O)c1ccc2c(c1)SC1=NS(=O)(=O)CCN12`, “inactive”; as for `C=CCNC(=O)c1ccc(C)c(Br)c1`, “inactive”.
In the case of `Cc1cccc(NC(=O)CCN2C(=O)c3ccccc3S2(=O)=O)c1C`, the molecule was classed as inactive.
Turning to `Cc1cc(C(=O)COC(=O)CNS(=O)(=O)c2ccc3ccccc3c2)c(C)n1-c1ccccc1`, the result was inactive.
In the case of `O=C(NC1CCCC1)c1cc(Cl)ccc1[N+](=O)[O-]`, the molecule was called inactive.
As for `CN(C(=O)c1ccc2c(=O)n3c(nc2c1)CCCCC3)c1ccccc1`, the entry is “inactive”; as for `COc1ccccc1CNC(=O)c1csc2c1CCCC2`, “inactive”; as for `CC1CCC/C=C/C2CC(O)CC2C(O)/C=C/C(=O)O1` (stereo unspecified), “inactive”.
For `CCOC(=O)C1(CCCc2ccccc2)CCN(C(=O)CCn2cncn2)CC1`, the result was inactive.
Consider `CC(=O)c1ccc(N2CCN(S(=O)(=O)c3ccc4c(c3)CC(C)N4C(C)=O)CC2)cc1` (stereo unspecified), for which the molecule was classed as inactive.
